What follows are sequences tested against RUNX1 (UniProt Q01196) (assay: RUNX1 binding intensity (PBM fluorescence) in presence of ETS1, normalised to RUNX1-only experiment (arbitrary fluorescence units); higher = stronger binding). Details: RUNX1 concentration 2 nM; ETS1 concentration 25 nM.
Sequence of RUNX1 (Q01196 whole entry): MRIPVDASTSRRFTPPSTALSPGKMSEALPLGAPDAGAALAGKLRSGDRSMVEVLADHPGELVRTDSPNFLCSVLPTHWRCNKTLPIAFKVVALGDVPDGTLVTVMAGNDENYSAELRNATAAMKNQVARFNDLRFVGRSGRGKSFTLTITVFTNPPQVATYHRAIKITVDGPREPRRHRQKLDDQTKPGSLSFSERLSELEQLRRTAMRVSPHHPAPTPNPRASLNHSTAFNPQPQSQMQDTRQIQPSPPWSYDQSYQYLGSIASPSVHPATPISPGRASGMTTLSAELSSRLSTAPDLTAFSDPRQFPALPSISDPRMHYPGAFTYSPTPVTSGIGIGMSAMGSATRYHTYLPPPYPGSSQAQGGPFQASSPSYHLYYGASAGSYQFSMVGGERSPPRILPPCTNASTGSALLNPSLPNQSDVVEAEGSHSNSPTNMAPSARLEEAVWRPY
Protocol: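 Cooperative gcPBM on 36-bp genomic probes with neighbouring ETS1 and RUNX1 sites. Recombinant human RUNX1 (2 nM) was incubated alone or with ETS1 (25 nM) and detected with anti-RUNX1 antibody plus Alexa488 secondary. Values are medians over 4 replicate spots; the RUNX1+ETS1 data were normalised to the RUNX1-only data. The probes sit in constant array flanks that are not printed.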
AGGCCTCGCTTCCTCTCCTGACCACACCCTGCAGCT was tested, and the RUNX1 binding intensity was 1800. With TCTTCTTCCTCCCCCACCCCAAAAGCCACAGGTGAC the RUNX1 binding intensity was 1410. In the case of ACTGCTTGATTTTCAGGAAGTGGTAAAGTGGCAGGT, the RUNX1 binding intensity is reported as 957. For GTCCCACGCGACTTCCTGCGGGAAACATGGCGGCAT, the RUNX1 binding intensity was 2170. For CATACAGGATGCTGGGGTATGTAAAACAAACCACGG, the RUNX1 binding intensity was 964. In the case of TTCAGGTGACTTCCGGCCGGACCGCTGAGGACGCGG, the RUNX1 binding intensity is reported as 1630. Work on TGGGAACTTCCTGTGGAGGAGTGCATTGTGGGACTT yielded an RUNX1 binding intensity of 1630. CGGCAGGGAAGCAGGAAACCGCGAGTGGAGAAAGGG was tested, and the RUNX1 binding intensity was 2170. For GATACCCAGCCAGCGGAAGTGCGGTTAACTGCCCGA, the RUNX1 binding intensity was 11100. Sequence GCAGTGCAGGAAGTGCTTTGTGTGGTACAATCCCAA has an RUNX1 binding intensity of 1030. AGACCCGGAAATGGTGGGTGTTTCTTGCAACCACGG gave an RUNX1 binding intensity of 1240. CTTAGTGTTTGAGGATGTGGGTTTTACAATCAGATC was tested, and the RUNX1 binding intensity was 1310. GCCGCCTCTTCCTGTGTTGCAAACCACAGGTCCACC was tested, and the RUNX1 binding intensity was 4540. CCAGCCCAGGAAACAAGGAACCCCAAAGCCACAGGA was tested, and the RUNX1 binding intensity was 979. For TCTGTGAAAAAGGATGTGCGGTTATGGAGGAGAACT, the RUNX1 binding intensity was 1930. AGGAGAACTTCCGCCCTTACTATATTACCGCCGGTA was tested, and the RUNX1 binding intensity was 1520. AAGGCGGTACTTCCTCCAGCATTTGCCGCAAGTTAT gave an RUNX1 binding intensity of 1250. GAGCATAGCCTAGCAGGATGTGGTTAAATACATTTG was tested, and the RUNX1 binding intensity was 1970. Work on CTGCCGGAAGCTGCCCCTCCACCATTTTGTGGCCCG yielded an RUNX1 binding intensity of 1280. AGAGACAGCGGGCGGAAACCGCAGAAAAAGTTGAAA gave an RUNX1 binding intensity of 14200. GGTTTCCGGGTGAAAAAAAAAAAAAAAACCACGCCA gave an RUNX1 binding intensity of 1740. CTGCGTTTCCTCTGAGTTTTGCATGTTGAGGTTGGA showed an RUNX1 binding intensity of 1280. GCAGAGAGGAAGTGTGGGGGTGGAGGAGGCCGCAGA gave an RUNX1 binding intensity of 1000. TCCTGGCAGAGACCGGAAGTGCGGTCCGCGGAGCGT was tested, and the RUNX1 binding intensity was 1800. With CCCTTCGCTTCCGCTCCGCGTTCCCACAATGCAGTG the RUNX1 binding intensity was 3700. Work on GATGCTTGTTCAGGATGCGGTTTCTTGCAGCAAGTT yielded an RUNX1 binding intensity of 5090. In the case of TAAGGATGTGTGGCTTCCAGATCAAAAACCGCAAAA, the RUNX1 binding intensity is reported as 10600. Sequence GTCCTCCACTATTGTTTCCGGCCGCAGCAGAGGCGG has an RUNX1 binding intensity of 2170. Sequence GTGGGAGCGGAAGCCTGAGCGGCCTGCGGCCTCCGG has an RUNX1 binding intensity of 1040. Work on GCTCTGCAGGATGTGGCTGTGACCGCAGTGAGGAGC yielded an RUNX1 binding intensity of 7480. With GGCCGGGGGCAGGAAGCTGCGGCGCTGGCTCCCCCC the RUNX1 binding intensity was 884. For GCAGAAGGATTTCCTGTTTCAGGCAACCACAGCGAC, the RUNX1 binding intensity was 1510. With CACTGCGGAAGCAGTGTAGAGAGGTGGTTATCAGTG the RUNX1 binding intensity was 921. Work on AGGGTTACAATTTCCGTAAACCACAGAAGCAGCAGA yielded an RUNX1 binding intensity of 2560. ACACCCCAGGCAGGATGTGGTAGGGGTTGCCCCAGA showed an RUNX1 binding intensity of 2080. GTGGTCTCTCCCGGAAAAACCACTTCCACCGAGAAC was tested, and the RUNX1 binding intensity was 1270. GAAATCCATCACGGATGTGGGCTTTTTGCTCTCATT showed an RUNX1 binding intensity of 1010. For CGGGACCTGTTTCCTTGGGAACCACAAGATAAGACC, the RUNX1 binding intensity was 892. With ATGTTAACATCCTGCCATGAAAACCGCAAGAAGGGC the RUNX1 binding intensity was 26000. Work on GTTTTCAAGGCAGGAAGTGGCTGTGGTGGCACGGAG yielded an RUNX1 binding intensity of 1570.

— the supplement of paper PMC10681739
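Also: Full-length recombinant human ETS1 or RUNX1 bound to double-stranded 36-bp genomic probes on microarrays, detected by protein-specific primary antibody and Alexa488 secondary, spot fluorescence as median of four replicate spots.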
